IP6K1 inhibitor = blocks human inositol hexakisphosphate kinase 1. Q92551. IP6K1 kinase, ADP-Glo luminescence, 2 h; active compounds read low. activity change, % (series mostly up to about 58 µM). 0.81% of 140,000 active. AID 1645851; in the data active means activity change below about -25%; further: on the % scale 0 is the no-effect control and ±100 the full control effect
Target sequence (Q92551 whole entry, looked up): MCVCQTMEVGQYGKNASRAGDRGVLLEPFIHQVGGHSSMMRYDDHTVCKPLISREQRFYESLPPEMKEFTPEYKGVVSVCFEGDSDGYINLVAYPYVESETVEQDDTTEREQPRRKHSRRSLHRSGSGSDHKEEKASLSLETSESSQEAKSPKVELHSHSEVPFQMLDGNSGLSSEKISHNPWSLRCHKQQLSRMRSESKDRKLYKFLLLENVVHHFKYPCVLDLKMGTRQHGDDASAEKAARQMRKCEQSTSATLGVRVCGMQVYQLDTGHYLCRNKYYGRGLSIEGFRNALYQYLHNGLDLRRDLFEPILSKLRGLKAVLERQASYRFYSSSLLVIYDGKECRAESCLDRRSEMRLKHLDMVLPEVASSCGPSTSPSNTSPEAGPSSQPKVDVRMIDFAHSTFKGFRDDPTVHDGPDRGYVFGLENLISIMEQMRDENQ
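ADP-Glo luminescence measures ADP made by human IP6K1 during a 2 h RT reaction with ATP/IP6 (mix at 1.3 mM/130 uM); top library doses 57.5 and 19.1 uM final.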
SNCA expr inh = inhibitors of alpha-synuclein (SNCA) gene expression; 0.17% of 140,000 active; HEK-293 SNCA-luciferase knock-in, luminescence, 24 h; Potency, µM (top dose mostly 57.2 µM), for inactives: at the top dose activity change, negative = inhibition, most hits filed as inhibitors;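 further: potency means the concentration at half of the fitted maximal effect; plate controls were DMSO cells for no effect and cell-free wells for full effect; nearly all actives have a fitted effect of over 45% in size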
KDM5B inh = KDM5B demethylase inhibition. KDM5B demethylase, FDH-coupled NADH fluorescence (FDH is formaldehyde dehydrogenase). Q9UGL1. Potency, µM (top dose mostly 57.7 µM), actives largely listed as inhibitors. 2.6% of 220,000 active; further: potency means the concentration at half of the fitted maximal effect; 0% is about no effect; nearly all actives have a fitted effect of over 70% in size
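Inhibition is measured as reduced NADH fluorescence generation from FDH coupling to formaldehyde release. Truncated KDM5BΔAP at 200 nM final acts on H3K4me3 peptide (12.5 µM in substrate mix) in pH 7.5 HEPES buffer with Tween-20, 30 min, room temperature.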
SNCA viab count = reduces viability of HEK-293 SNCA reporter cells; HEK-293-SNCA-luc viability, GF-AFC fluorescence, 24 h; Potency, µM (highest dose often 57.1 µM), inactives show top-dose activity change, negative = cytotoxicity, actives largely listed as cytotoxic; 0.12% of 150,000 active; AID 1671193;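 further: potency means the concentration at half of the fitted maximal effect; 0% = DMSO-treated cells and -100% = medium-only wells without cells; nearly all actives have a fitted effect of over 30% in size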
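Cytotoxicity counterscreen: after 24 h compound treatment of genome-edited SNCA-luciferase HEK-293 cells, live-cell protease substrate GF-AFC read by fluorescence after 30 min; activity scaled between DMSO (0%) and medium-only (-100%), curves Hill-fitted.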
Numbers without * were called inactive; i = inactive; u = inconclusive; x = not tested or not shown; + = active, no number; [ ] = dose if it differs, or a comment. Sampled rows, rich in hits. Any-hit rate of the full collection: about 2.8%. Unless noted, the call rests on the fitted dose curve; in most records, active means well fitted curve in the direction sought with a large enough effect; inconclusive means small, poorly fitted or top-dose-only effect, or another doubt; inactive means no such curve, though single readings can be large; an effect the other way counts as inactive or inconclusive.

SMILES | IP6K1 inhibitor | SNCA expr inh | KDM5B inh | SNCA viab count
O=C1CC(c2ccccc2)N(Cc2ccccn2)CCCCCN1 (configuration not stated) | 7 | 7% | i | u
C[S+](=O)([O-])Nc1cccc(-c2nc(N3CCOCC3)cc3c2CN(CC2CC2)C3=O)c1 | 4 | 20% | 28µM* | 11%
O=C(Nc1ccccc1)c1cc2n(n1)CC(c1ccc3c(c1)OCO3)OC2 (configuration not stated) | 22 | 2% | u | -10%
CC(C)NC(=O)c1cc(-c2ccc(Cl)nc2)nc2c1cnn2C | -12 | 35% | 56µM* | -1%
O=C(NCc1ccc(F)cc1F)c1cc2n(n1)CC(c1ccc3c(c1)OCO3)OC2 (configuration not stated) | 5 | 7% | 28µM* | -9%
COCCNc1nc(-c2ccccc2C(F)(F)F)nc2ccccc12 | x | -1% | x | -20%
Cc1ccc(C(=O)NC2CCN(c3cc(-c4ccc(F)cc4)[nH]n3)CC2)cc1 | 23 | -1% | u | 3%
CCc1cccc(-n2nnnc2N2CCN(C(=O)NC(C)(C)c3ccccc3)CC2)c1 | -10 | -27% | i | 1%
O=C(c1cc[nH]c(=O)c1)N1CC(F)(F)C[C@H]1c1nc(C2CC2)no1 | -2 | 15% | 28µM* | 1%
Cc1cc(CNC(=O)c2cc(-c3ccc(N4CCOCC4)cc3)cc3c2OCCN3C)no1 | -21 | -11% | u | 3%
O=C(c1ccc2cc[nH]c2c1)N1CCc2c(nc3cc(-c4ccccc4)[nH]n3c2=O)C1 | 10 | -5% | 28µM* | 3%
CNC[C@@H](O)[C@@H](O)[C@H](O)[C@H](O)CO | x | 12% | x | 5%
CCCCNC(=O)Cc1csc2nc(C)c(-c3cc(C)n(-c4cccc(C)c4C)n3)c(=O)n12 | -3 | -17% | 28µM* | u
COc1ccc(C(=O)N2CCCC3(C2)Nc2cccnc2NC3=NC2CCCC2)cn1 (configuration not stated) | 1 | -20% | u | -18%
CCn1cc(-c2ccc(F)cc2)cc1C(=O)NCc1cccnc1 | 22 | 5% | i | -1%
CCc1noc(-c2cccn3c(CNC(=O)c4cccc(F)c4)nnc23)n1 | 40 | 4% | 22µM* | 2%
Cn1nc(C(=O)NCCc2ccc(Cl)cc2)c2c1-c1ccccc1SC2 | 6 | u | u | -3%
Cc1ccc(NC(=O)C2CC(=O)N(c3n[nH]c4cccc(F)c34)C2)c(C)c1 (configuration not stated) | -11 | -2% | 22µM* | 10%
CCOc1ccc(NC(=S)N(CCCN2CCCC2)Cc2cccn2Cc2ccc(Cl)cc2)cc1 | x | x | i | x
C#CCCN1CCN(C(=O)C2CCN(C(=O)/C=C/c3ccccc3)CC2)CC1 | x | x | i | x
Cc1[nH]c(=O)c(C#N)cc1C(=O)N1CCC2(CC1)C(=O)Nc1ccccc12 | 9 | 3% | 22µM* | 2%
Cc1cn2nc(C(=O)N3CCN(c4cccc(Cl)c4)CC3)cc2c(N2CCCC2)n1 | 6 | -17% | 35µM* | -6%
O=C1COc2ccc(-c3ccccc3)nc2CN1CCOc1ccccc1 | -5 | 11%[87.6 µM] | i | 2%[87.6 µM]
C#CCN[C@H]1C[C@@H]2c3[nH]c4ccccc4c3C[C@@H](C(=O)OC)N2[C@H](c2ccc(F)cc2)C1 | -1 | u | 40µM* | u
CNC(=O)c1cc(-c2cnc(OC)nc2)cc2c1OCCN2Cc1cccnc1 | -23 | -3%[87.6 µM] | i | 14%[87.6 µM]
SMILES | IP6K1 inhibitor | SNCA expr inh | KDM5B inh | SNCA viab count
Cc1ccsc1C(=O)N1CCc2c(nc3cc[nH]n3c2=O)C1 | 24 | 3% | 32µM* | -3%
O=C(NCc1nnc2c(-c3nc(C4CC4)no3)cccn12)c1cc(Cl)ccc1F | -1 | -14% | 28µM* | 4%
Cc1cn2nc(C(=O)Nc3ccc(F)c(F)c3)cc2c(N(C)Cc2ccccc2)n1 | -11 | -14% | 32µM* | 15%
COc1ccc(-c2ccnc3nc(-c4ccccc4OC)nn23)c(F)c1 | -3 | 21% | u | -4%
C[C@H](NCc1ccc2c(c1)nc(NC(=O)c1ccc(-c3cn[nH]c3)s1)n2CCc1ccccc1)C(C)(C)C | x | 6.8µM* | x | u
COc1ccccc1-c1nc(C(=O)NCCc2ccc(Cl)cc2)n2ccncc12 | -10 | -12% | 79µM* | 8%
O=C(O)C[C@@H]1CCN(C(=O)Cc2ccccc2)C[C@@H]1CCN1C[C@@H]2C[C@H](C1)c1cccc(=O)n1C2 | -12 | 0% | i | 5%
CN1CCC([C@@H]2CN(C(=O)c3ccc4cc[nH]c4c3)C[C@H]2C(N)=O)CC1 | -7 | 39% | 20µM* | -2%[12.5 µM]
COCCNc1ncc(-c2ccc([S+](C)(=O)[O-])cc2)c2c1OCC2 | 2 | 3%[87.6 µM] | 32µM* | 5%[87.6 µM]
C#CCNC(=O)c1nc(-c2ccc([S+](C)(=O)[O-])cc2)c2cnccn12 | -4 | -2% | + | 21%
COc1ccc(-c2nc3nccc(-c4ccsc4)n3n2)c(OC)c1 | -4 | 2% | 18µM* | 6%
Cc1ccccc1-c1nc2cnccn2c1NCCC(=O)NCc1ccco1 | -5 | -5% | 32µM* | u
O=C(Nc1cccc(OC(F)(F)F)c1)C1(CCO)CCN(c2ncccn2)C1 (configuration not stated) | 5 | u | 25µM* | -20%
Cc1ccc(NC(=O)C2CCCN(S(=O)(=O)c3c(C)n[nH]c3C)C2)cc1C (configuration not stated) | 3 | 1% | i | 11%
COc1ccc(C2Cn3nnc(-c4nc(-c5ccc(OC(F)(F)F)cc5)no4)c3CO2)cc1 (configuration not stated) | 1 | 12% | i | -1%
O=S(=O)(c1ccc(Cl)cc1)N1CCC(c2ccncc2)CC1 | 18 | -1% | i | 6%
Cc1cn2nc(C(=O)NCCc3cccs3)cc2c(N2CCSCC2)n1 | 7 | 5% | 14µM* | 2%
CC(C)CNC(=O)c1cc(C2CC2)nc2onc(C3CCNC3)c12 (configuration not stated) | -4 | -7% | 100µM* | -2%
CCOc1ccc(NC(=O)c2ccccc2)cc1 | x | x | i | x
CN1CCN(c2cc(=O)c3ccnc(-c4ccccc4F)c3o2)CC1 | -7 | -40%[87.6 µM] | 35µM* | -15%[87.6 µM]
CCc1noc(-c2cccn3c(CNC(=O)COc4ccc(F)cc4)nnc23)n1 | 8 | -23% | 22µM* | -10%

Bioassay records (PubChem BioAssay)
